# Rows were chosen to be rich in hits. Some 3.8% of all compounds tested hit in one or more screens of this group.
# HSF1 inh: HSF1 inhibitors in luciferase reporter cells, primary screen, cell-based, NIH3T3, luminescence; NIH3T3-HGL HSE-luciferase, MG132-induced, luminescence 8 h; hits give low values; activity change, negative = inhibition, % at 7.5 µM (by protocol); 300,000 tested, 0.77% active;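 active = more than half of replicate wells show activity change below -50%, luminescence cut by over half; inconclusive = some wells, but at most half, below -50%; inactive = no replicate well below -50%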;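 note: luciferase reports HSF-1 transcriptional activity via heat shock element; 0% = median of DMSO wells and -100% = zero luminescence signal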
# esBAF inh: Bmi1 luciferase reporter increase in mESCs, primary screen, esBAF inhibitor project, mouse ES cells, Bmi1 luciferase knock-in, single point; 350,000 tested, 2% active; reporter increase, % at 12.5 µM; 24 h; 100% = twice the neutral-well signal; AID 602393, 2012; in the data active = activation above about 40%; inconclusive = no clear call, values can overlap the other calls;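 note: 0% = median of the plate's neutral control wells and 100% = double that signal; a rise in the Bmi1 reporter signal indicates esBAF inhibition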
# Wnt bcat act: Wnt/beta-catenin pathway activators, primary screen, cell-based, plate reader, single point. Wnt/beta-catenin reporter cell assay, activator. activation, % at 9.35 µM. 300,000 tested, 1.2% active. AID 743398, 2014; in the data active = activation above about 30%, passing the limit was not always enough; inconclusive = no clear call, values can overlap the other calls;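 note: 0% = neutral control wells and 100% = positive control wells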
# HSF-1 act: HSF-1 activators, primary screen, NIH3T3-HGL cells, MG132 stress, luminescence, single point | NIH3T3-HGL HSF-1 luciferase reporter, 8 h; 100% = twice DMSO control signal | activation, % at 9 µM | 300,000 tested, 1.7% active | AID 504408, 2011;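 active = mean replicate activation of at least 50% with a set share of replicates each reaching 50%; inconclusive = only one of those two conditions met; inactive = mean below 50% and too few replicates reaching it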;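 note: 0% = median of the neutral control wells and 100% = twice that signal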
# MITF TRPM1 HTS: activators of MITF-driven TRPM1 promoter reporter, primary screen, cell-based, SK-MEL-5, luciferase, single point. 300,000 tested, 0.75% active. SK-MEL-5 TRPM1-promoter luciferase, 24 h; % of positive control, neutral wells = 0. activation, % at 12.5 µM;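 active = mean activation of at least 80% with every replicate also reaching 80%; inconclusive = mean reaches 80% but some replicate falls short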;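 note: 0% = neutral control wells and 100% = parthenolide positive control wells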
# Starred values were filed as active, the others as inactive; u = inconclusive; x = no result shown.
SMILES,HSF1 inh,esBAF inh,Wnt bcat act,HSF-1 act,MITF TRPM1 HTS
CCCC#Cc1cnc2c(c1)C(=O)N([C@H](C)CO)C[C@H](C)[C@@H](CN(C)C(=O)c1ccc(F)cc1)O2,x,2,x,x,x
C[C@@H]1CN([C@H](C)CO)S(=O)(=O)c2ccc(C#Cc3ccncc3)cc2O[C@@H]1CN(C)CC1CC1,x,7,x,x,x
O=C1/C(=C/c2ccc([N+](=O)[O-])cc2)Oc2cc(O)ccc21,61,18,25,73*,15
CCc1cc(C(=O)c2ccccc2OC)c(N)s1,4,-6,x,-4,1
Cn1c(=O)c2c(nc(N/N=C/c3ccc(OC(=O)c4ccco4)cc3)n2Cc2ccc(F)cc2)n(C)c1=O,23,x,-3,56*,-1
O=C(CCc1ccccc1)c1ccc2c(c1)OCCCO2,27,76*,x,u,122*
N=c1n(N)c2ccccc2n1CC(=O)c1ccc(Br)cc1,9,52*,2,-4,x
COc1cccc(/C=C2/SC(=O)N(C)C2=O)c1OCc1ccc(C(=O)O)cc1,7,x,-1,26,15
CCc1nc2c(sc3nc4c(cc32)COC(C)(C)C4)c(=O)n1CCN(CC)CC,1,-3,-2,8,2
COc1ccc(S(=O)(=O)N2CCN(CC(O)CN3CCOCC3)CC2)cc1 (stereo unspecified),x,-12,53*,x,0
CCCN1[C@H](C(=O)OC)[C@@H](CO)[C@@H]2Cn3c(ccc(-c4cncnc4)c3=O)[C@@H]21,x,-3,x,x,x
O=C1CCCC(O)=C1N=Nc1ccc(C(=O)O)cc1,1,-7,-4,-16,-4
N#Cc1ccc(/C=N/NC(=O)c2cc(-c3cccs3)nc3ccccc23)cc1,31,x,-6,60*,-8
C/C(NC(=O)c1cccc(F)c1)=C1/C(=O)C[C@@H]2[C@H]1C2(C)C,38,65*,x,40,109*
C[C@@H]1CCCCO[C@@H](CN(C)S(=O)(=O)c2ccccc2)[C@@H](C)CN([C@@H](C)CO)C(=O)c2cc(NC(=O)c3ccncc3)ccc2O1,x,2,x,x,x
CO[C@H]1CN(C)C(=O)c2ccc(NS(C)(=O)=O)cc2OC[C@H](C)N(C(=O)C2CCOCC2)C[C@H]1C,x,-2,x,x,x
C/C(=N\NC(N)=S)C1=CCC2C3CC[C@H]4CC(O)CC[C@]4(C)C3CC[C@]12C (stereo partly specified),25,7,0,51*,-31
CC(=O)c1c(C)oc2ccc(NS(=O)(=O)c3ccc(C)cc3)cc12,10,7,-1,15,-5
Cc1ccc(S(=O)(=O)Nc2cccc3cccnc23)cc1,62,-6,x,81*,-84
Cc1nnc(C)n1/N=C/c1ccc(C(=O)O)cc1,0,-5,-3,6,0
Cc1ccccc1CNC(=O)Cc1ccccc1[N+](=O)[O-],8,42*,25,24,30
CC(=O)Nc1ccc(S(=O)(=O)Nc2nc3ccccc3nc2Nc2cccc(O)c2)cc1,-2,x,1,8,-5
COc1ccc(S(=O)(=O)N[C@H]2CC[C@H](CC(=O)NCCc3ccncc3)O[C@H]2CO)cc1,x,-4,x,x,x
N/C(=N\OC(=O)c1cc(Cl)ccc1Cl)c1cccnc1,14,52*,x,32,x
Fc1ccc(-c2cc(-c3ccccc3)nc(-n3cccn3)n2)cc1,-69*,-4,0,-75,10
SMILES,HSF1 inh,esBAF inh,Wnt bcat act,HSF-1 act,MITF TRPM1 HTS
C[C@@H]1CN([C@H](C)CO)C(=O)Cc2cc(NS(=O)(=O)c3ccc(F)cc3)ccc2O[C@@H]1CN(C)Cc1ccc(C(=O)O)cc1,x,-1,x,x,x
O=C(CCC(=O)c1ccc(F)cc1)Nc1cc(Cl)cc(Cl)c1,5,-4,x,58*,14
O=C(CSc1nncc2ccccc12)Nc1cccc(O)c1,28,0,0,67*,-2
O=C(OCC(=O)C12CC3CC(CC(C3)C1)C2)c1ccc(O)cc1O,19,51*,8,12,49
COc1ccc(NC(=O)Nc2ccc3c(c2)C(=O)N([C@@H](C)CO)C[C@@H](C)[C@@H](CN(C)CC2CCCCC2)OCCCC[C@@H](C)O3)cc1,x,-2,x,x,x
CO[C@H]1CN(C)C(=O)c2cc(NC(=O)Nc3cc(F)ccc3F)ccc2OC[C@H](C)N(C)C[C@H]1C,x,-27,x,x,x
O=C(/C=C/c1ccco1)NCCc1ccccc1,13,52*,55*,5,63

# Assay outcomes deposited in PubChem BioAssay by Broad Institute.
